# Data published in PubChem BioAssay (NCATS).
# Records with an inconclusive call do not appear. Entries that show only a call come without a potency. Calls of active or inactive are those of the source. The call rests on the fitted dose curve; in most records, active means well fitted cell-killing curve with a large enough effect; inconclusive means small, poorly fitted or top-dose-only effect; inactive means flat fitted curve, though single readings scatter.
# Experiment: Quantitative highthroughput screen to assess conditional lethalithy of NOMO1 cells grown in RPMI1640 with untreated serum (RPMI+s) (AID 1963876); further: nearly all actives have a fitted effect of over 35% in size
# Conditions: NOMO1 AML cells in RPMI+serum, CellTiter-Glo viability, 48 h; series mostly up to 45.8 µM
# From the text: Assay Provider: Jason Cantor Ph.D.
# Department of Biochemistry
# University of Wisconsin-Madison, Madison, WI, USA
# Chemical screening studies have identified drug sensitivities across hundreds of cancer cell lines but most putative therapeutics fail to translate. Discovery and development of drug candidates in models that more accurately reflect nutrient levels in human blood is a major challenge. Here we performed high-throughput screens in conventional versus Human Plasma-Like Medium (HPLM) to identify compounds that were "missed" when screening using the artificial culture condition. Sets of conditional anticancer compounds spanned phases of clinical development and included non-oncology drugs were assessed. […] We also traced conditional phenotypes for several chemotherapeutics to availability of HPLM-specific metabolites and confirmed others for compounds whose reported targets are encoded by nonessential genes. Our findings establish generalizable strategies for exploiting conditional lethality in HPLM to reveal therapeutic candidates and mechanisms of action in cancer cells.
# Described herein are the results of each viability screens against three cell lines: NOMO1 (an acute myeloid leukemia cell line); P12-Ichikawa (a T-cell acute lymphoblastic leukemia); and SEM (a B-cell ALL). Each assay was screened using 3 different cell culture media: homemade human plasma-Like medium with 10% dialyzed fetal bovine serum (HPLM+ds); RPMI1640 with 10% untreated FBS and 5mM glucose (RPMI+s); and RPMI1640 with 10% dialyzed fetal bovine serum and 5 mM glucose (RPMI+ds).
# PROTOCOL TABLE (as described by Inglese J, Shamu CE and Guy RK. 2007)
# SEQUENCE No. (e.g., 1, 2, 3, etc.); […] (e.g., Cells, Incubation, Reagent, etc.); VALUE and DESCRIPTION.
# 1; Cells; 5 uL; white, solid bottom 1536-well Greiner assay plate.
# 2; Compounds; 23 nL; Kalypsis pin tool (Wako USA) equipped with a 1536-well pin head to transfer to the assay plates.
# 3; Incubation; 48 hours; 37C incubation.
# 4; Reagent; 3 uL; CellTiter Glo (Promega).
# 5; Incubation; 5 min, room temperature
# 6; Detection; Luminescence, Viewlux PerkinElmer.
# NOTES (numbers refer to Sequence numbers above)
# 1. Briefly, 5 ul of cell reagent was dispensed using a Multidrop Combi Dispenser. The NOMO1 and SEM cells were plated at 500 cells/well and the P12-Ichikawa line at 1000 cells/well.
# 2. After seeding the cells, 23 nL of MIPE 4.1 library compounds (in DMSO) were added to each plate using a Kalypsys 1536 Pintool dispenser. Bortezomib at final concentration of […] and DMSO were added to each plate as positive and negative controls respectively. For each screen, MIPE 4.1 compounds were added over an eleven-point concentration range […] in 3-fold dilutions.
# 3. Each plate was covered with a stainless steel gasketed lid to prevent evaporation and incubated for 48 hour at 37C, 95% relative humidity, and 5% CO2.
# 4-5. Three microliter CellTilter-GloTM luminescent substrate mix (Promega) reagent was added to the assay plate and incubated at room temperature for 5 min.
# 6. The luminescence signal was measured using a ViewLux (PerkinElmer) multiplate reader with a 2 second exposure time per plate. Data for each compound were normalized as percent viability such that measurements for DMSO and the empty well controls in each plate were defined as 100% and 0%, respectively.
# Potency means the concentration at half of the fitted maximal effect.
row,SMILES,Potency
1,C[C@H]1CCCC=CC2C[C@H](O)C[C@@H]2[C@H](O)C=CC(=O)O1 (stereo not given in full),inactive
2,Cc1sc2c(c1C)C(c1ccc(Cl)cc1)=N[C@@H](CC(=O)OC(C)(C)C)c1nnc(C)n1-2,0.526 µM (active)
3,CC(=O)O[C@@]12CO[C@H]1C[C@H](O)[C@@]1(C)C(=O)[C@H](O)C3=C(C)[C@@H](O)C[C@@](O)([C@@H](OC(=O)c4ccccc4)[C@@H]21)C3(C)C,14.8 µM (active)
4,Cc1nc(-c2ccc(-c3ccc(C(=O)N4CCc5cc6c(cc54)C4(CCN(C)CC4)CO6)cc3)c(C)c2)no1,inactive
5,CSCC[C@@H](NC(=O)[C@@H](Cc1ccccc1)NC(=O)CNC(=O)CNC(=O)[C@@H](N)Cc1ccc(O)cc1)C(=O)O,inactive
6,O=C(Nc1ccncc1)C(=O)c1cn(Cc2ccc(Cl)cc2)c2ccccc12,0.132 µM (active)
7,CC(NC(C)(C)C)C(=O)c1cccc(Cl)c1 (stereo not given),inactive
8,C[C@@]12OC(=O)[C@]1([C@@H](O)[C@@H]1C=CCCC1)NC(=O)[C@H]2CCCl,0.235 µM (active)
9,C#CC1(O)CCC2C3CCC4=CC(=O)CCC4(C)C3CCC21C (stereo not given),inactive
10,CC(=O)Nc1ccc(OC[C@](C)(O)C(=O)Nc2ccc([N+](=O)[O-])c(C(F)(F)F)c2)cc1,inactive
11,C[C@](O)(CS(=O)(=O)c1ccc(F)cc1)C(=O)Nc1ccc(C#N)c(C(F)(F)F)c1,inactive
12,COCC1(CO)C(=O)C2CCN1CC2 (stereo not given),20.9 µM (active)
13,CC(C)c1cccc(C(C)C)c1O,inactive
14,NC1=NC(=O)N2CC12 (stereo not given),5.9 µM (active)
15,C=C[C@@H]1CN2CCC1C[C@@H]2[C@@H](O)c1ccnc2ccccc12 (stereo not given in full),inactive
16,CN(C)CCc1ccc(O)cc1,inactive
17,C[C@@H]1[C@@H](CC(C[C@H]2O[C@@H]3O[C@]4(C)CC[C@@H]5[C@H](C)CC[C@@H]([C@H]2C)[C@@]35OO4)C[S+](=O)([O-])c2ccc(COC(=O)N(C)C)cc2)O[C@@H]2O[C@]3(C)CC[C@H]4[C@H](C)CC[C@@H]1[C@@]24OO3 (stereo not given in full),0.833 µM (active)
18,CCCC(C)(COC(N)=O)COC(=O)NC(C)C (stereo not given),inactive
19,COc1ccc(CC2NCCc3cc(OC)c(OC)cc32)cc1OC (stereo not given),inactive
20,N[C@@H](Cc1ccc(N(CCCl)CCCl)cc1)C(=O)O,10.5 µM (active)

row,SMILES,Potency
1,O=C1CC[C@@]2(O)[C@H]3Cc4ccc(O)c5c4[C@@]2(CCN3CC2CC2)[C@H]1O5,7.43 µM (active)
2,CCNC(=O)C[C@@H]1N=C(c2ccc(Cl)cc2)c2cc(OC)ccc2-n2c(C)nnc21,9.35 µM (active)
3,CC(C)CC(N(C)C)C1(c2ccc(Cl)cc2)CCC1 (stereo not given),inactive
4,Cc1c(N)nc([C@H](CC(N)=O)NC[C@@H](N)C(N)=O)nc1C(=O)N[C@H](C(=O)N[C@@H](C)[C@H](O)[C@@H](C)C(=O)N[C@@H](C(=O)NCCc1nc(-c2nc(C(=O)NCCC[S+](C)C)cs2)cs1)[C@@H](C)O)C(O[C@H]1O[C@H](CO)[C@H](O)[C@@H](O)[C@@H]1O[C@H]1O[C@H](CO)[C@@H](O)[C@H](OC(N)=O)[C@H]1O)c1cnc[nH]1 (stereo not given in full),1.18 µM (active)
5,COc1ccc(C(=O)c2c(C)n(CCN3CCOCC3)c3ccccc23)cc1,inactive
6,O=c1[nH]c2ccccc2n1C1CCN(Cc2ccc(-c3[nH]c4cc5ncnc5cc4nc3-c3ccccc3)cc2)CC1,inactive
7,CC(=CCCC1=CCC(C2=CC(=O)OC2O)OC1O)CCC1=C(C)CCCC1(C)C (stereo not given),inactive
8,Cn1c(CCCC(=O)O)nc2cc(N(CCCl)CCCl)ccc21,inactive
9,c1cc2c(cc1[C@H]1OC[C@H]3[C@H]1CO[C@H]3c1ccc3c(c1)OCO3)OCO2,inactive
10,C[C@H]([C@H](O)CCC(C)(C)O)[C@H]1CC[C@@]2(O)C3=CC(=O)[C@@H]4C[C@@H](O)[C@@H](O)C[C@]4(C)[C@@H]3CC[C@]12C,inactive
11,COC[C@H]1OC(=O)c2coc3c2[C@@]1(C)C1=C(C3=O)C2CCC(=O)[C@@]2(C)C[C@H]1OC(C)=O (stereo not given in full),inactive
12,CCOC(=O)c1c(C(C#N)=CN)c2ccc(Cl)c(Cl)c2n1C,inactive
13,C[C@@H]1[C@H](O)[C@@H](C)C=CC=CCCC=CC=CC=CC=C[C@H](O[C@H]2O[C@@H](C)[C@H](O)[C@@H](N)[C@@H]2O)CC2O[C@](O)(C[C@@H](O)[C@H](O)CC[C@@H](O)C[C@@H](O)C[C@@H](O)CC(=O)O[C@H]1C)C[C@H](O)[C@H]2C(=O)O,inactive
14,COc1cccc2c1[C@]13CCN(CC4CC4)[C@H](C2)[C@]1(OC)CCC(=O)C3,inactive
15,CC(C)C[C@H](CN)CC(=O)O,inactive
16,CCN1C[C@]2(OC(=O)c3ccccc3NC(C)=O)CC[C@H](OC)[C@@]34[C@H]5CC6[C@@H](OC)C[C@](O)(C(C[C@@H]23)[C@@H]14)[C@@]5(O)[C@@H]6OC,inactive
17,O=C(O)c1nn(Cc2ccc(Cl)cc2Cl)c2ccccc12,inactive
18,O=C(N[C@H]1CN2CCC1CC2)c1ccc(Cl)cc1,inactive
19,COc1cc(C(=O)N2CC[C@@H](O)[C@@H](N)C2)cc2nc(-c3cc4ccccc4n3CC3CC3)n(C)c12,0.933 µM (active)
20,CC(C)N(CCNC(=O)CN1CCCC1=O)C(C)C,inactive
